In PubChem BioAssay (NCI):
Several values for one entry are separate records, joined by “and”; a condition that tells them apart may be missing. Equal values may be shown once. Compounds without any hit were thinned out: in the full panel of roughly 83,000, 20% have a hit.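 A percent growth of 40 corresponds to 60% growth inhibition; 0 means no net growth; -100 means all cells died. Active threshold: below 10.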 Activity calls are given as the source filed them.

How the values were obtained:
Experiment in all cases: NCI-60 one-dose screen, 48 h (100 = growth as untreated, 0 = no growth, -100 = all killed)
[1] = tested on: SW-620 colon
[2] = tested on: MCF7 breast
[3] = tested on: HCT-116 colon
[4] = tested on: HCC-2998 colon
[5] = tested on: KM12 colon

## COc1ccccc1/C=C(/C)[N+](=O)[O-]
[1]; 10 µM unless noted
  growth: 49.8% (inactive) and 106% (inactive)
[2]; 10 µM
  growth: 7.37% (active) and 105% (inactive)
[3]; 10 µM unless noted
  growth: 44% (inactive) and 98.6% (inactive)
[4]; 10 µM unless noted
  growth: 103% (inactive) and 99% (inactive)
[5]; 10 µM unless noted
  growth: 70% (inactive) and 99.8% (inactive)

## CC1CCC2(NC1)OC1CC3C4CCC5CC(OC6OC(CO)C(OC7OC(CO)C(O)C(OC8OCC(O)C(O)C8O)C7OC7OC(CO)C(O)C(O)C7O)C(O)C6O)CCC5(C)C4CCC3(C)C1C2C (centres undefined)
[2]; 100 µM
  growth: -86% (active) and -100% (active)

## Cc1c(N)nc([C@H](CC(N)=O)NC[C@H](N)C(N)=O)nc1C(=O)N[C@H](C(=O)N[C@H](C)[C@@H](O)[C@H](C)C(=O)N[C@H](C(=O)NCCc1nc(-c2nc(C(=O)NCCC[S+](C)C)cs2)cs1)[C@@H](C)O)C(OC1OC(CO)C(O)C(O)C1OC1OC(CO)C(O)C(OC(N)=O)C1O)c1cnc[nH]1 (some centres undefined)
[1]; 10 µM unless noted
  growth: 83.4% [2.5 µM] (inactive)
[2]; 2.5 µM
  growth: 52.9% (inactive)
[2]; 25 µM
  growth: 15.6% (inactive) and 0.932% (active)
[3]; 10 µM unless noted
  growth: 34.2% [2.5 µM] (inactive)
[4]; 10 µM unless noted
  growth: 5.84% [2.5 µM] (active)
[5]; 10 µM unless noted
  growth: 80.9% [2.5 µM] (inactive)

## Oc1cc[c]([Hg][Cl])cc1
[1]; 10 µM unless noted
  growth: 105% (inactive)
[2]; 10 µM
  growth: 50.5% (inactive)
[3]; 10 µM unless noted
  growth: 91% (inactive)
[4]; 10 µM unless noted
  growth: 114% (inactive)
[5]; 10 µM unless noted
  growth: 97.4% (inactive)

## CC[C@@]1(O)C[C@H](OC2CC(N(C)C)C(OC3CC(O)C(OC4CCC(=O)C(C)O4)C(C)O3)C(C)O2)c2c(cc3c(c2O)C(=O)c2c(O)ccc(O)c2C3=O)[C@H]1C(=O)OC (some centres undefined)
[1]; 10 µM unless noted
  growth: -1.19% (active)
[2]; 10 µM
  growth: 0.371% (active)
[3]; 10 µM unless noted
  growth: -58.7% (active)
[4]; 10 µM unless noted
  growth: -77.5% (active)
[5]; 10 µM unless noted
  growth: -14.9% (active)

## CC1=C(CO)C2=C(C)C3(CC3)[C@@](C)(O)C(=O)C2=C1
[1]; 10 µM unless noted
  growth: 26.3% (inactive)
[2]; 10 µM
  growth: 8.34% (active)
[3]; 10 µM unless noted
  growth: 2.68% (active)
[4]; 10 µM unless noted
  growth: -76.7% (active)
[5]; 10 µM unless noted
  growth: 12.4% (inactive)

## CCC1(O)CC(OC2CC(N(C)C)C(OC3CC4OC5CC(=O)C(C)OC5OC4C(C)O3)C(C)O2)c2c(cc3c(c2O)C(=O)c2c(O)ccc(O)c2C3=O)C1C(=O)OC (centres undefined)
[1]; 10 µM unless noted
  growth: -11.4% (active)
[2]; 10 µM
  growth: 2.21% (active)
[3]; 10 µM unless noted
  growth: -2.93% (active)
[4]; 10 µM unless noted
  growth: -89.9% (active)
[5]; 10 µM unless noted
  growth: -55.3% (active)

## COC1=C(C)C(=O)C2=C(C1=O)C(CO)N1C(C#N)C3CC4C(C1C2N1CCOC41)N3C (centres undefined)
[1]; 10 µM unless noted
  growth: -28% (active)
[2]; 10 µM
  growth: -0.551% (active)
[3]; 10 µM unless noted
  growth: -33.7% (active)
[4]; 10 µM unless noted
  growth: -87.3% (active)
[5]; 10 µM unless noted
  growth: -60.8% (active)

## Oc1cccc2cccnc12
[1]; 10 µM unless noted
  growth: 48.2% (inactive) and 100% (inactive) and 103% (inactive)
[2]; 10 µM
  growth: 1.86% (active) and 103% (inactive) and 104% (inactive)
[3]; 10 µM unless noted
  growth: 47.6% (inactive) and 108% (inactive) and 113% (inactive)
[4]; 10 µM unless noted
  growth: 100% (inactive) and 103% (inactive) and 123% (inactive)
[5]; 10 µM unless noted
  growth: 102% (inactive) and 106% (inactive) and 103% (inactive)

## CC[C@](O)(C(=O)O)c1cc2n(c(=O)c1CO)Cc1cc3ccccc3nc1-2
[1]; 10 µM unless noted
  growth: -30% (active)
[2]; 10 µM
  growth: 1.99% (active)
[3]; 10 µM unless noted
  growth: -26.6% (active)
[4]; 10 µM unless noted
  growth: -61.6% (active)
[5]; 10 µM unless noted
  growth: -29.9% (active)

## CC[C@@]1(O)C[C@H](OC2CC(N(C)C)C(O)C(C)O2)c2c(O)c3c(c(O)c2[C@H]1OC1CC(N(C)C)C(O)C(C)O1)C(=O)c1cccc(O)c1C3=O (some centres undefined)
[1]; 10 µM unless noted
  growth: -0.489% (active)
[2]; 10 µM
  growth: -8.26% (active)
[3]; 10 µM unless noted
  growth: -3.79% (active)
[4]; 10 µM unless noted
  growth: -83.6% (active)
[5]; 10 µM unless noted
  growth: -50.3% (active)

## S=C(SSC(=S)N1CCCCC1)N1CCCCC1
[1]; 10 µM
  growth: 95.3% (inactive)
[1]; 100 µM
  growth: -55.7% (active)
[2]; 10 µM
  growth: 80.1% (inactive)
[2]; 100 µM
  growth: -46.8% (active)
[3]; 10 µM
  growth: 85.3% (inactive)
[3]; 100 µM
  growth: -76.4% (active)
[4]; 10 µM
  growth: 109% (inactive)
[4]; 100 µM
  growth: 22.3% (inactive)
[5]; 10 µM
  growth: 102% (inactive)
[5]; 100 µM
  growth: -18.5% (active)

## COc1ccc(OC)c(/C=C/[N+](=O)[O-])c1
[1]; 10 µM unless noted
  growth: -38.7% (active)
[2]; 10 µM
  growth: -1.64% (active)
[3]; 10 µM unless noted
  growth: -81.5% (active)
[4]; 10 µM unless noted
  growth: -82.4% (active)
[5]; 10 µM unless noted
  growth: 11.7% (inactive)

## COC1CC(CC2CCC(C)C(C(C)C(=O)O)O2)OC2(OC(C)(C3CCC(C)(C4OC(C5OC(O)(CO)C(C)CC5C)CC4C)O3)CC2C)C1C (centres undefined)
[1]; 10 µM unless noted
  growth: 6.56% (active)
[2]; 10 µM
  growth: 8.04% (active)
[3]; 10 µM unless noted
  growth: 3.98% (active)
[4]; 10 µM unless noted
  growth: -10% (active)
[5]; 10 µM unless noted
  growth: -33.4% (active)

## CN1CCN(c2ccc([N+](=O)[O-])c3no[n+]([O-])c23)CC1
[1]; 10 µM unless noted
  growth: -70.9% (active)
[2]; 10 µM
  growth: -49.3% (active)
[3]; 10 µM unless noted
  growth: -66.5% (active)
[5]; 10 µM unless noted
  growth: -82.8% (active)

## NCCc1ccc(OCc2ccccc2)c(OCc2ccccc2)c1
[1]; 10 µM unless noted
  growth: 83.7% (inactive)
[2]; 10 µM
  growth: 69.9% (inactive)
[3]; 10 µM unless noted
  growth: 61.8% (inactive)
[4]; 10 µM unless noted
  growth: 34.6% (inactive)
[5]; 10 µM unless noted
  growth: 80.7% (inactive)

## CC1=C2C(=O)[C@H]3[C@@H](CC=C4C[C@@H](O)CC[C@@]43C)[C@@H]2CC[C@]12O[C@@H]1C[C@H](C)CN[C@H]1[C@H]2C
[1]; 10 µM unless noted
  growth: 99.2% (inactive)
[2]; 10 µM
  growth: 91.6% (inactive)
[3]; 10 µM unless noted
  growth: 45.5% (inactive)
[4]; 10 µM unless noted
  growth: 141% (inactive)
[5]; 10 µM unless noted
  growth: 112% (inactive)

## CC[n+]1c(-c2ccccc2)c2cc(N)ccc2c2ccc(N)cc21
[1]; 10 µM unless noted
  growth: 17.9% (inactive)
[3]; 10 µM unless noted
  growth: 13.8% (inactive)
[4]; 10 µM unless noted
  growth: 6.95% (active)
[5]; 10 µM unless noted
  growth: 7.69% (active)

## CCOC(=O)C(NC(=O)C(Cc1ccc(N(CCCl)CCCl)cc1)NC(C)=O)C(C)C (centres undefined)
[1]; 10 µM unless noted
  growth: 69.4% (inactive)
[2]; 10 µM
  growth: 61.9% (inactive)
[3]; 10 µM unless noted
  growth: 77.2% (inactive)
[4]; 10 µM unless noted
  growth: 73.2% (inactive)
[5]; 10 µM unless noted
  growth: 94.8% (inactive)

## CCCCCCCCCCCC1CCCC(C)N1 (centres undefined)
[1]; 10 µM unless noted
  growth: 49.4% (inactive)
[2]; 10 µM
  growth: 44.1% (inactive)
[3]; 10 µM unless noted
  growth: 65% (inactive)
[4]; 10 µM unless noted
  growth: -72.4% (active)
[5]; 10 µM unless noted
  growth: 44% (inactive)

## O=C1c2ccccc2C(=O)C(Cl)C1Cl (centres undefined)
[2]; 10 µM
  growth: -62.2% (active)
[3]; 10 µM unless noted
  growth: -95.7% (active)
[4]; 10 µM unless noted
  growth: 111% (inactive)
[5]; 10 µM unless noted
  growth: 56.8% (inactive)

## CCC(=O)OC1CCn2c1nc1c2C(=O)C(C)=C(N2CC2)C1=O (centres undefined)
[1]; 10 µM unless noted
  growth: 3.77% (active)
[2]; 10 µM
  growth: -15.6% (active)
[3]; 10 µM unless noted
  growth: 1.09% (active)
[4]; 10 µM unless noted
  growth: -52.9% (active)
[5]; 10 µM unless noted
  growth: -35.1% (active)

## C[C@H]1CCC/C=C/[C@@H]2C[C@H](O)C[C@H]2[C@H](O)/C=C/C(=O)O1
[1]; 10 µM unless noted
  growth: -20.4% (active)
[2]; 10 µM
  growth: -11.9% (active)
[3]; 10 µM unless noted
  growth: -70.8% (active)
[4]; 10 µM unless noted
  growth: -49.5% (active)
[5]; 10 µM unless noted
  growth: -59.8% (active)

## C[C@]12CC[C@H](O)CC1=CC[C@@H]1[C@@H]2CC[C@]2(C)C(=O)CC[C@@H]12
[1]; 10 µM unless noted
  growth: 110% (inactive)
[2]; 10 µM
  growth: 130% (inactive)
[3]; 10 µM unless noted
  growth: 91.6% (inactive)
[4]; 10 µM unless noted
  growth: 90.7% (inactive)
[5]; 10 µM unless noted
  growth: 97.1% (inactive)

## CC(=O)O[C@H]1C[C@@H]2OC3C=C(C)CCC3(C)[C@@]1(C)[C@@]21CO1 (some centres undefined)
[1]; 10 µM unless noted
  growth: 0.513% (active) and -7.31% (active)
[2]; 10 µM
  growth: -0.46% (active) and -15% (active)
[3]; 10 µM unless noted
  growth: -22.5% (active) and -18.6% (active)
[4]; 10 µM unless noted
  growth: -27.6% (active) and -20.3% (active)
[5]; 10 µM unless noted
  growth: -21.9% (active) and -43% (active)

## COc1cccc2c1cc([N+](=O)[O-])c1c(C(=O)O)cc3c(c12)OCO3
[1]; 10 µM unless noted
  growth: 79.5% (inactive) and 109% (inactive)
[2]; 10 µM
  growth: 38.2% (inactive) and 94% (inactive)
[2]; 100 µM
  growth: 15.3% (inactive) and 2.6% (active)
[3]; 10 µM unless noted
  growth: 72.4% (inactive) and 92.3% (inactive)
[4]; 10 µM unless noted
  growth: 47.7% (inactive) and -1.44% (active)
[5]; 10 µM unless noted
  growth: 84.6% (inactive) and 99.1% (inactive)

## Cc1ccc(C(=O)OC(C(=O)O)C(OC(=O)c2ccc(C)cc2)C(=O)O)cc1 (centres undefined) (tested in a mixture with another compound)
[1]; 10 µM unless noted
  growth: 53.4% (inactive)
[2]; 10 µM
  growth: 14.3% (inactive)
[3]; 10 µM unless noted
  growth: 22.1% (inactive)
[4]; 10 µM unless noted
  growth: 73% (inactive)
[5]; 10 µM unless noted
  growth: 58.9% (inactive)

## CC[C@@]1(O)C(=O)OCc2c1cc1n(c2=O)Cc2cc3ccccc3nc2-1
[1]; 10 µM unless noted
  growth: -1.68% (active)
[2]; 10 µM
  growth: 2.07% (active)
[3]; 10 µM unless noted
  growth: -12.5% (active)
[4]; 10 µM unless noted
  growth: -73.8% (active)
[5]; 10 µM unless noted
  growth: -42.1% (active)

## CO[C@H](/C(C)=C/C=C/C(C)=C/c1coc(C)n1)[C@H](C)[C@H]1C[C@@H](O)[C@@]2(C)O[C@H]2/C=C/[C@@H](C)[C@@H]2C[C@@H](CC(=O)O2)C[C@H]2O[C@@H]2C(=O)O1
[1]; 10 µM unless noted
  growth: 21.5% (inactive)
[2]; 10 µM
  growth: 14.7% (inactive)
[3]; 10 µM unless noted
  growth: 4.48% (active)
[4]; 10 µM unless noted
  growth: -25.4% (active)
[5]; 10 µM unless noted
  growth: -17.9% (active)

## Cc1cc(N=Nc2ccccc2C)ccc1N
[1]; 10 µM unless noted
  growth: 84.7% (inactive)
[2]; 10 µM
  growth: 58.7% (inactive)
[3]; 10 µM unless noted
  growth: 78.1% (inactive)
[5]; 10 µM unless noted
  growth: 78.2% (inactive)
